Results filed as inconclusive are left out. Activity calls are given as the source filed them. Unless noted, calls follow the shape of the dose curve; as a rule, active = well fitted curve in the direction sought with a large enough effect in the repeat runs; inconclusive = weak or mixed curves; inactive = no such curve, though single readings can be large; an effect the other way counts as inactive or inconclusive.
Columns and labels:
[1] = A CellTox Green Cytotoxicity Assay to monitor cytotoxicity in HepG2 cells - 0 hour (AID 1224882); also: % is scaled to controls: 0 for no effect and ±100 for the full control effect; nearly all actives have a fitted effect of over 35% in size
In short: (§1)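 First, HepG2 cells (600/well) mixed with reagent were plated; second, after 5 h at 37 C they received compounds via pintool; third, fluorescence was measured at 0 h through 40 h at 8 h intervals.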

[2] = A CellTox Green Cytotoxicity Assay to monitor cytotoxicity in HepG2 cells - 32 hour (AID 1224883); also: nearly all actives have a fitted effect of over 50% in size; also: potency is read from the fitted curve at half-maximal effect; as to cytotoxicity increase: % is scaled to controls: 0 for no effect and ±100 for the full control effect
In short: as §1

[3] = A CellTox Green Cytotoxicity Assay to monitor cytotoxicity in HEK293 cells - 8 hour (AID 1224884); also: % is scaled to controls: 0 for no effect and ±100 for the full control effect; nearly all actives have a fitted effect of over 35% in size
In short: (§2)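 Dead-cell fluorescence measured kinetically: asymmetric cyanine dye, HEK293, 600 cells/well, 5 h settle, 23 nL cpd/DMSO, 37 C, reads 0–40 h every 8 h.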

[4] = qHTS RealTime-Glo MT Cell Viability Assay in HepG2 cells - 16 hour (AID 1224885); also: % is scaled to controls: 0 for no effect and ±100 for the full control effect; nearly all actives have a fitted effect of over 50% in size
In short: (§3)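 Cells + NanoLuc/prosubstrate dispensed (600 cells/well) → 5 h at 37 C/5% CO2 → compounds in DMSO transferred → 40 h incubation at 37 C, luminescence read at 0, 8, 16, 24, 32, 40 h.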

[5] = qHTS RealTime-Glo MT Cell Viability Assay in HepG2 cells - 0 hour (AID 1224889); also: % is scaled to controls: 0 for no effect and ±100 for the full control effect; nearly all actives have a fitted effect of over 50% in size
In short: as §3

[6] = A CellTox Green Cytotoxicity Assay to monitor cytotoxicity in HepG2 cells - 8 hour (AID 1224890); also: % is scaled to controls: 0 for no effect and ±100 for the full control effect; nearly all actives have a fitted effect of over 45% in size
In short: as §1

[7] = qHTS assay to identify small molecule antagonists of the androgen receptor (AR) signaling pathway using the MDA cell line in the presence of 0.5 nM R1881 - cell viability counter screen (AID 1259242); also: nearly all actives have a fitted effect of over 45% in size; also: potency is read from the fitted curve at half-maximal effect
In short: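 qHTS format. MDA-kb2 (MMTV-luc, AR/GR responsive) + cpd + 0.5 nM R1881 final, 16 hr 37C/0% CO2 → CellTiter-Fluor 30 min → fluorescence intensity.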

[8] = qHTS assay to identify small molecule HDAC inhibitors (AID 1259364);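 also: wild-type HCT-116 cells with endogenous class I/II HDAC activity; top concentration of the series differs between compounds; % is scaled to controls: 0 for no effect and ±100 for the full control effect; nearly all actives have a fitted effect of over 45% in size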
In short: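 Quantitative high-throughput format: overnight-seeded HCT-116 cells got compounds for 2 hr at 37C; HDAC-Glo I/II reagent added, 30 min RT, luminescence measured.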

[9] = qHTS assay to identify small molecule antagonists of the sonic hedgehog signaling (Shh) pathway - cell viability counter screen (AID 1259367); also: nearly all actives have a fitted effect of over 55% in size; also: potency is read from the fitted curve at half-maximal effect
In short: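 Cytotoxicity was assessed in parallel with Shh reporter activity by measuring live-cell protease fluorescence (CellTiter-Fluor) in NIH/3T3 cells stably carrying Gli1-Luc, treated with compound under conditioned medium stimulation for 23 hr plus 1 hr reagent incubation.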

[10] = qHTS assay to identify small molecule agonists of the sonic hedgehog signaling (Shh) pathway (AID 1259368; calls by dose curve;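 also: NIH/3T3-derived 3T3Gli1-Luc cells carrying a stable Gli1-driven firefly luciferase reporter; series mostly up to about 92 µM; % is scaled to controls: 0 for no effect and ±100 for the full control effect; nearly all actives have a fitted effect of over 15% in size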)
In short: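 Quantitative high-throughput format using a Gli1-driven firefly luciferase reporter line derived from NIH/3T3 cells. After a 24 hr compound treatment at 37 C and 5% CO2, luminescence reported Gli1 response element activity.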

[11] = qHTS RealTime-Glo MT Cell Viability Assay in HEK293 cells - 8 hour (AID 1224887); also: nearly all actives have a fitted effect of over 50% in size; also: potency is read from the fitted curve at half-maximal effect; as to activity change, negative = cytotoxicity: top concentration of the series differs between compounds; % is scaled to controls: 0 for no effect and ±100 for the full control effect
In short: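 600 HEK293 cells per well, dispensed already mixed with RealTime-Glo MT reagents. Compound dosing came 5 h later. The same wells were read for luminescence at 0, 8, 16, 24, 32 and 40 h of exposure at 37 C.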

[12] = A CellTox Green Cytotoxicity Assay to monitor cytotoxicity in HEK293 cells - 16 hour (AID 1224888); also: nearly all actives have a fitted effect of over 35% in size; also: potency is read from the fitted curve at half-maximal effect; as to activity change: % is scaled to controls: 0 for no effect and ±100 for the full control effect
In short: as §2

[13] = qHTS assay to identify small molecule antagonists of the estrogen receptor alpha (ER-alpha) signaling pathway using the BG1 cell line in the presence of 0.1 nM 17-beta-estradiol - cell viability counter screen (AID 1259241); also: nearly all actives have a fitted effect of over 40% in size; also: potency is read from the fitted curve at half-maximal effect
In short: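 VM7Luc4E2, 4,000 cells/well, phenol red-free medium + 10% charcoal-stripped FBS; 24 hr plating; cpd + 0.1 nM E2 final, 22 hr 37C/5% CO2; CellTiter-Fluor 30 min, fluorescence.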

[14] = qHTS assay to identify small molecule HDAC inhibitors - cell viability counter screen (AID 1259365)
In short: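 Luminescence from CellTiter-Glo, developed 30min at room temperature, reports viability of wild-type HCT-116 cells treated 2hr with compounds at 37 C and 5% CO2 after overnight plating.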

[15] = qHTS assay to identify small molecule antagonists of the sonic hedgehog signaling (Shh) pathway (AID 1259369; calls by dose curve; also: nearly all actives have a fitted effect of over 45% in size; also: potency is read from the fitted curve at half-maximal effect)
In short: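 Stable Gli1-Luc reporter NIH/3T3 clone; quantitative HTS in stimulated mode with conditioned medium. Luminescence measured after 24hr compound treatment at 37 C.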

[16] = molecular target: Estrogen receptor (Homo sapiens) (UniProt P03372); test: qHTS assay to identify small molecule antagonists of the estrogen receptor alpha (ER-alpha) signaling pathway using the BG1 cell line in the presence of 0.1 nM 17-beta-estradiol (AID 1259244); also: nearly all actives have a fitted effect of over 50% in size; also: potency is read from the fitted curve at half-maximal effect; as to activity change, negative = inhibition: % is scaled to controls: 0 for no effect and ±100 for the full control effect
In short: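 Reporter is a stably transfected luciferase under four estrogen responsive elements in VM7Luc4E2 cells expressing native full-length ER-alpha; inhibition of 0.1 nM (final) 17beta-estradiol-driven signal over 22 h is read by luminescence.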

[17] = qHTS assay to identify small molecule agonists of the sonic hedgehog signaling (Shh) pathway - cell viability counter screen (AID 1259366); also: nearly all actives have a fitted effect of over 50% in size; also: potency is read from the fitted curve at half-maximal effect
In short: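 Cytotoxicity counter screen run in the same wells as the Shh reporter assay. NIH/3T3 cells carrying a Gli1 response element–driven luciferase were treated with DMSO-dissolved compounds for 24hr, and live-cell protease activity was measured with CellTiter-Fluor.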

[18] = qHTS RealTime-Glo MT Cell Viability Assay in HEK293 cells - 24 hour (AID 1224886); also: nearly all actives have a fitted effect of over 50% in size; also: potency is read from the fitted curve at half-maximal effect
In short: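 Tox21 10K qHTS, HEK293, 600 cells/well, RealTime-Glo reagent co-dispensed with cells; 5 h preincubation, compound by pintool, 37 C, luminescence at 0–40 h.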

[19] = qHTS assay to identify small molecule phospholipidosis (PLD) inducers (AID 1259344; active = well fitted curve in the direction sought with a large enough effect; an effect the other way counts as inactive or inconclusive; also: potency is read from the fitted curve at half-maximal effect)
In short: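 Cells (HepG2, 900 per well) attach for 4 h, receive LipidTOX Red and compound together, incubate 24 h at 37 C, are fixed 30 min with paraformaldehyde/Hoechst, then imaged at one site per well.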

[20] = molecular target: Androgen receptor (Homo sapiens) (UniProt P10275); test: qHTS assay to identify small molecule antagonists of the androgen receptor (AR) signaling pathway using the MDA cell line in the presence of 0.5 nM R1881 (AID 1259243)
In short: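 Antagonist mode quantitative HTS in MDA-kb2 MMTV-luciferase cells, agonist R1881 at 0.5 nM final, 16 hr exposure at 37C and 0% CO2, luminescent detection.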

Sequence of Androgen receptor (Homo sapiens) (P10275 whole entry, looked up): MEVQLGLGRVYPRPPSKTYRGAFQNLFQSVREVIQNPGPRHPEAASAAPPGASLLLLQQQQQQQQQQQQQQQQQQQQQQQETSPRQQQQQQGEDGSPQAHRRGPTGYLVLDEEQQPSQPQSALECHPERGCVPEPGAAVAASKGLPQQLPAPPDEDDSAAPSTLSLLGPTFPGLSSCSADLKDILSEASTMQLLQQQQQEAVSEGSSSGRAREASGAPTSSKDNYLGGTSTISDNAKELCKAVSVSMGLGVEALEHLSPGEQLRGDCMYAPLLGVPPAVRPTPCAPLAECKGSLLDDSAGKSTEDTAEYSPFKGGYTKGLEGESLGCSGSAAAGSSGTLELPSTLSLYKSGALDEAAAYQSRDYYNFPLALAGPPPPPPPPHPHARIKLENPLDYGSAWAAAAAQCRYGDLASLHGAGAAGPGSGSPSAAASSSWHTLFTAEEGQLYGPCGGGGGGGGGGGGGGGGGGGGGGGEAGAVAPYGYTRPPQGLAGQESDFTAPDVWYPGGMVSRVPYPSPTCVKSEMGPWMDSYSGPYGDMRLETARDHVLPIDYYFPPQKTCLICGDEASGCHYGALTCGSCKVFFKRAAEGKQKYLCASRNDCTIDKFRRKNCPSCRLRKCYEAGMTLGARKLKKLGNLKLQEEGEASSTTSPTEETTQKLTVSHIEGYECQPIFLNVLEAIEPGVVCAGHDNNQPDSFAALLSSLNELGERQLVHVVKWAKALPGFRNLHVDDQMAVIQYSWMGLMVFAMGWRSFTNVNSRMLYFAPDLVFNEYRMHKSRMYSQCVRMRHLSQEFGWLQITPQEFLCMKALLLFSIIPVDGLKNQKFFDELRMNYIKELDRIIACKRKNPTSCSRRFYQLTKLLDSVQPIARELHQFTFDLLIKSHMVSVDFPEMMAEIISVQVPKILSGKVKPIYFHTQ
Sequence of Estrogen receptor (Homo sapiens) (P03372 whole entry, looked up): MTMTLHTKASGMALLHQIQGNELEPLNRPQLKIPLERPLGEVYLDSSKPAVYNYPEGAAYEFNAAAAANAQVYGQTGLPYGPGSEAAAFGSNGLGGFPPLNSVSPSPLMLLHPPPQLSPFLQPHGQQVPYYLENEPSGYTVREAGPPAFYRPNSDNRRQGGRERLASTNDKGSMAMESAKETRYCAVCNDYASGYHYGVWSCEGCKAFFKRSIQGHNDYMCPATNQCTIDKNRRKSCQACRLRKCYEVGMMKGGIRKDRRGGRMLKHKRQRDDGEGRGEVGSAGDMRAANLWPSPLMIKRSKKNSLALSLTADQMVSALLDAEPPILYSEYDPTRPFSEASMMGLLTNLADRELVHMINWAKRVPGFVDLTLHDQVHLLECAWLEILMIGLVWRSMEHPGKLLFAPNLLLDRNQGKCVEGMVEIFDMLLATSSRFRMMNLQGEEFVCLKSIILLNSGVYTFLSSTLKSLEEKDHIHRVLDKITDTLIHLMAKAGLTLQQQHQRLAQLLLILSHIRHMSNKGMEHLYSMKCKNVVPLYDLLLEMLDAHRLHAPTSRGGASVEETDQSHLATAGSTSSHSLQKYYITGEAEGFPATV

Cc1ccc(N=Nc2c(O)c(C(=O)O)cc3ccccc23)c(S(=O)(=O)O)c1
active: Potency [7] 11.8 µM | Potency [9] 13.3 µM
inactive: Potency [1] | Potency [2] | Potency [3] | Potency [4] | Potency [5] | Potency [6] | Potency [8] | outcome [10]

C=CC(=O)OCCOCCOC(=O)C=C
active: Potency [2] 49.2 µM | Potency [13] 61.4 µM | Potency [9] 27.4 µM | Potency [15] 4.88 µM
inactive: Potency [1] | Potency [3] | Potency [11] | Potency [12] | Potency [5] | Potency [6] | Potency [8] | Potency [14] | outcome [10]

OCc1cc(C(O)CNCCCCCCOCCCCc2ccccc2)ccc1O (stereo not given)
inactive: Potency [1] | Potency [3] | Potency [12] | Potency [5] | Potency [16] | Potency [14] | outcome [10]
active: Potency [2] 23.9 µM | Potency [17] 3.76 µM | Potency [9] 4.73 µM | Potency [15] 6.68 µM

Cc1oc2c(NC(=O)c3c(Cl)cccc3Cl)cccc2c1C(C)(C)O
active: Potency [2] 49 µM | Potency [16] 13.7 µM | Potency [15] 8.63 µM
inactive: Potency [1] | Potency [3] | Potency [12] | Potency [5] | Potency [6] | Potency [13] | Potency [8] | Potency [17] | Potency [9] | outcome [10]

COc1cc(C(=O)OCCCN2CCCN(CCCOC(=O)c3cc(OC)c(OC)c(OC)c3)CC2)cc(OC)c1OC
inactive: Potency [1] | Potency [4] | Potency [12] | Potency [5] | Potency [6] | Potency [7] | Potency [19] | Potency [8] | Potency [14] | outcome [10]
active: Potency [2] 21.3 µM | Potency [18] 8.49 µM | Potency [16] 13.3 µM | Potency [17] 6.68 µM | Potency [9] 10.6 µM | Potency [15] 6.68 µM

O=C1[C@H]2CCCC[C@H]2C(=O)N1CCCCN1CCN(c2nsc3ccccc23)CC1
active: Potency [19] 14.1 µM | Potency [17] 15 µM | Potency [15] 23.7 µM
inactive: Potency [1] | Potency [2] | Potency [4] | Potency [12] | Potency [5] | Potency [16] | Potency [8] | Potency [14] | outcome [10]

COc1ccc(S(=O)(=O)N2C(=O)[C@@](c3ccccc3OC)(N3C[C@H](O)C[C@H]3C(=O)N(C)C)c3cc(Cl)ccc32)c(OC)c1
inactive: Potency [1] | Potency [2] | Potency [12] | Potency [5] | Potency [6] | Potency [8] | Potency [14] | outcome [10]
active: Potency [18] 49 µM | Potency [20] 54.5 µM | Potency [17] 8.63 µM | Potency [9] 9.69 µM | Potency [15] 15.4 µM

Nc1ccc([N+](=O)[O-])c(C(F)(F)F)c1
inactive: Potency [1] | Potency [2] | Potency [4] | Potency [18] | Potency [11] | Potency [5] | Potency [6] | Potency [13] | Potency [7] | Potency [16] | Potency [8] | Potency [14] | Potency [17] | Potency [9] | outcome [10]

CCCCCCCCCc1ccc(OCCOCCO)cc1
active: Potency [2] 20.5 µM | Potency [18] 1.3 µM | Potency [12] 14.5 µM | Potency [13] 8.1 µM | Potency [7] 5.74 µM | Potency [20] 2.28 µM | Potency [15] 8.1 µM
inactive: Potency [1] | Potency [5] | Potency [19] | Potency [8] | Potency [14] | outcome [10]

CCC(C)c1cc(C(C)(C)C)c(O)c(C(C)(C)C)c1 (stereo not given)
inactive: Potency [1] | Potency [2] | Potency [4] | Potency [18] | Potency [5] | Potency [6] | Potency [13] | Potency [7] | Potency [8] | Potency [14] | Potency [17] | Potency [9] | outcome [10] | Potency [15]

Cc1ccc(C(C)OC(=O)C2(C)CCC(C(=O)O)C2(C)C)cc1 (stereo not given)
inactive: Potency [1] | Potency [2] | Potency [4] | Potency [18] | Potency [11] | Potency [12] | Potency [5] | Potency [6] | Potency [13] | Potency [7] | Potency [8] | Potency [9] | outcome [10] | Potency [15]

CC(=O)[O][Al]
inactive: Potency [1] | Potency [2] | Potency [4] | Potency [18] | Potency [12] | Potency [5] | Potency [6] | Potency [13] | Potency [7] | Potency [8] | Potency [14] | Potency [17] | Potency [9] | outcome [10] | Potency [15]

Brc1c2ccccc2c(Br)c2ccccc12
inactive: cytotoxicity [1] 5.32% [at 6.97 µM] | cytotoxicity increase [2] 2.42% [at 6.97 µM] | activity change, negative = cytotoxic [4] -0.25% [at 6.97 µM] | activity change, negative = cytotoxicity [18] 1.98% [at 6.97 µM] | activity change, negative = cytotoxicity [11] -3.92% [at 6.97 µM] | activity change [12] -0.0109% [at 6.97 µM, stronger effect = higher value] | activity change, negative = cytotoxicity [5] 2.26% [at 6.97 µM] | cytotoxicity increase [6] 2.74% [at 6.97 µM] | activity change, negative = cytotoxicity [13] 3.89% [at 8.39 µM] | viability change, negative = cytotoxic [7] 2.88% [at 8.39 µM] | activity change, negative = inhibition [16] 0.899% [at 8.39 µM] | activity change, negative = inhibition [8] 3.07% [at 8.39 µM] | activity change, negative = cytotoxicity [14] 1.69% [at 8.39 µM] | viability change, negative = cytotoxic [17] 2.56% [at 8.39 µM] | viability change, negative = cytotoxic [9] -7.11% [at 8.39 µM] | activity change [10] -0.511% [at 8.39 µM] | activity change, negative = inhibition [15] 2.55% [at 8.39 µM]

CCC(CC)Nc1ccc(C)c(C)c1
inactive: Potency [1] | Potency [2] | Potency [4] | Potency [11] | Potency [12] | Potency [5] | Potency [6] | Potency [7] | Potency [16] | Potency [8] | Potency [14] | Potency [17] | Potency [9] | outcome [10]

COc1cc2c(cc1OC)C(C(C(=O)N(CCc1ccc(OC)c(OC)c1OC)CCc1ccc(OC)c(OC)c1OC)c1ccccc1)=NCC2 (stereo not given)
inactive: Potency [1] | Potency [2] | Potency [12] | Potency [5] | Potency [6] | Potency [13] | Potency [7] | Potency [19] | Potency [8] | Potency [14] | outcome [10]
active: Potency [18] 3.38 µM

C/C=C(/C(=C/C)c1ccc(OC(C)=O)cc1)c1ccc(OC(C)=O)cc1
active: Potency [15] 29.8 µM
inactive: Potency [1] | Potency [2] | Potency [18] | Potency [11] | Potency [12] | Potency [5] | Potency [13] | Potency [7] | Potency [16] | Potency [8] | Potency [14] | Potency [17] | Potency [9] | outcome [10]

OC(CN1CCC(Cc2ccc(F)cc2)CC1)c1ccc(Cl)cc1 (stereo not given)
active: Potency [2] 23.9 µM | Potency [18] 9.52 µM | Potency [11] 16.9 µM | Potency [20] 29.8 µM | Potency [15] 23.7 µM
inactive: Potency [1] | Potency [5] | Potency [13] | Potency [19] | Potency [8] | Potency [17] | Potency [9] | outcome [10]

From PubChem BioAssay (Tox21)
